Laboratory results as given in PubChem BioAssay AID1117319 (Southern Research Institute, 2015).
Several values for one entry are separate records, joined by “and”; a condition that tells them apart may be missing. Equal values may be shown once. The whole screen tested about 260,000 compounds, of which about 1,500 (0.58%) were called active. About 5% were inconclusive and are not listed.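 How the source made its calls: active means inhibition above a set limit at one or more doses, reproduced on every date tested; inconclusive means results disagree between test dates, or hit never tested in dose response; inactive means the rest.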 Only a sample is shown. Entries with a potency or affinity are not part of this list.

Target: Virion infectivity factor (Human immunodeficiency virus type 1 group M subtype B (isolate BH10)) + Virion infectivity factor (Human immunodeficiency virus type 1 group M subtype B (isolate BRU/LAI)) + Virion infectivity factor (Human immunodeficiency virus type 1 group M subtype B (isolate PCV12)) + Virion infectivity factor (Human immunodeficiency virus type 1 group M subtype B (isolate HXB2)) + DNA dC->dU-editing enzyme APOBEC-3G (Homo sapiens) (UniProt P69720+P69721+P69722+P69723+Q9HC16)
Test: inhibitors of Vif binding to APOBEC3G peptide, primary screen, biochemical, TR-FRET, GST-Vif 1-94, biotin-A3G peptide, dose response retest (AID 1117319);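 further: Vif residues 1-94 fused to GST binding biotinylated APOBEC3G peptide 110-148; 0% = full assay without inhibitor and 100% = GST in place of GST-Vif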
Details: active compounds read high

inhibition, inactive:
COc1cccc(NC(=O)CN(C)C(=O)c2ccc(COc3ccccc3)o2)c1 10.4%
O=C(CSc1ccc(-c2ccccc2)nn1)N1CCOCC1 8.48%
COc1cc(/C=C2/SC(=NCc3ccccc3)N(Cc3ccccc3)C2=O)ccc1O -3.52%
COc1ccccc1N1CCN(C(=O)c2sc3nc(-c4ccccc4)cn3c2C)CC1 -3.37%
Cc1c(C(=O)N2CCN(c3ccc(F)cc3)CC2)sc2nc(-c3ccccc3)cn12 -5.76%
COc1cccc(/C=N/NC(=O)C(=O)NCc2ccco2)c1O -4.26%
CN(C)CCN=Cc1c(O)n(Cc2ccc3c(c2)OCO3)c(=O)c2ccccc12 -11.8%
CC(Sc1nc2sc3c(c2c(=O)n1-c1ccccc1)CCCC3)C(=O)O (stereo not given) 17%
CCn1c(SCC(=O)O)nc2sc3c(c2c1=O)CCC3 32.7%
CCn1c(SCC(N)=O)nc2sc3c(c2c1=O)CCCC3 -2.97%
C=CCSc1nc2sc3c(c2c(=O)n1CC)CCC3 6.31%
CC1(C)CC(=O)C=C(c2n[nH]nc2C2CC2)C1 4.55%
CCN(Cc1ccccc1)C(=O)c1cc(S(=O)(=O)N2CCOCC2)ccc1N1CCCC1 3.77%
Cc1cc(Nc2ccc(Br)cc2)nc(-c2ccccc2O)n1 -1.59%
CC(=NCc1cccc(Cl)c1)c1nc(-c2ccco2)oc1O 8.49%
O=C(c1cccc(F)c1)N1CCCC(C(=O)N2CCCC2)C1 (stereo not given) -3.84%
O=C(Nc1ccc(Oc2ccccc2)cc1)c1ccc(Cn2c(=O)[nH]c3ccsc3c2=O)cc1 -6.11%
Cc1ccccc1NC(=O)CSc1n[nH]c(-c2ccco2)n1 9.51%
Cc1cccc(C)c1NC(=O)CSc1nnc(-c2ccco2)n1N -0.27%
Cc1ccccc1NC(=O)CSc1nnc(-c2ccco2)n1N -10.3%
Cc1cccc(NC(=O)CSc2nnc(CNC(=O)c3ccco3)n2C)c1C -5.41%
Cc1cccc(C)c1NC(=O)CSc1nc(-c2ccco2)cc(C(F)(F)F)n1 -1.99%
Cc1cccc(NC(=O)CSc2nnc(-c3ccco3)o2)c1C -1.43%
CN(C)c1ccc(C(CNS(=O)(=O)c2cccc([N+](=O)[O-])c2)N2CCOCC2)cc1 (stereo not given) -0.61%
COc1ccc(CN(CC(=O)NCc2ccc(F)cc2)C(=O)c2ccco2)cc1 -3.39%
O=C(CSc1nnc(-c2cnccn2)n1Cc1ccco1)c1ccc2ccccc2c1 4.99%
CCn1cc(C(=O)NCc2ccc3c(c2)OCO3)c(=O)c2cc(S(=O)(=O)N3CCOCC3)ccc21 -9.22% and 8.82%
CCOc1ccc(C=NN2CCCCCC2)cc1OCC -8.05%
CCCCC12CN3CC(C)(CN(C1)C31C(=O)N(C)c3ccc(C)cc31)C2=O (stereo not given) 3.69%
N#Cc1cccnc1Nc1ccc(Cl)cc1 8.98%
CN(C(=O)COC(=O)c1ccc(Cl)cc1N)C1CCS(=O)(=O)C1 (stereo not given) -4.2%
OCCC1CN(Cc2ccccc2-c2ccco2)CCN1Cc1ccccc1 (stereo not given) 15.2%
COc1cc(C2CC(=O)N3CN(Cc4ccco4)CSC3=C2C#N)ccc1OCc1ccccc1 (stereo not given) 24.2%
N#CC1=C2SCN(Cc3ccco3)CN2C(=O)CC1c1cccc2ccccc12 (stereo not given) 16%
O=C(CN(Cc1ccc(F)cc1)C(=O)CNS(=O)(=O)c1ccccc1)NCC1CCCO1 (stereo not given) 2.58%
O=C(OCCN1C(=O)c2ccccc2C1=O)c1cc(S(=O)(=O)N2CCOCC2)ccc1F -0.69%
CC1=C(C(=O)OC2CCCCC2)C(c2ccccc2Br)NC(=O)N1 (stereo not given) -6.38%
CNC(=S)Nc1ccccc1-c1ccccc1 -7.68%
CNc1cccc2c1C(=O)c1ccccc1C2=O 7.57%
CCCCOc1ccc(C(=O)NN2C(=O)NC3(CCCCC3)C2=O)cc1OC 2.72%
CC[C@@H](C(=O)n1nc(C)cc1C)[C@H](NS(=O)(=O)c1ccc(C)cc1)c1ccccc1 -0.92%
CCNC(=O)CSc1nnc(-c2cccc(S(=O)(=O)N3CCOCC3)c2)o1 4.88%
O=C(c1cc(COc2ccc(F)cc2Cl)on1)N1CCCC(c2ccccc2)C1 (stereo not given) 2.73%
Cn1c(=O)[nH]c(=O)c2c1nc(N1CCOCC1)n2CCSc1nc2ccccc2[nH]1 2.63%
CC1(C)Cc2nc3sc4c(SCC(=O)NCc5ccccc5)ncnc4c3cc2CO1 -70.1% and -107%
CC1(C)Cc2nc3sc4c(=O)n(CC(=O)NCc5ccco5)cnc4c3cc2CO1 2.08%
CC1(C)NC(=O)N(CNc2cc(Cl)ccc2Cl)C1=O 20.3%
CCCn1c(SCC(=O)NC)nnc1C(C)C 6.34%
N#Cc1cccc(NC(=O)Cc2ccsc2)c1 5.18%
N#CC1CN(C(c2ccccc2)c2ccccc2)C1 -4.6%
CCOc1ccc(NC(c2ccccc2)P(=O)(OC)OC)cc1 (stereo not given) 5.04%
CCOc1ccc(N(CC(=O)OC)S(=O)(=O)c2c(C)noc2C)cc1 -1.15%
CCOc1ccc(N(CC(=O)NC(C)CC)S(=O)(=O)c2c(C)noc2C)cc1 (stereo not given) -0.89%
COC(=O)C1CCN(C(=O)Nc2ccccc2)CC1 0.21%
COc1cccc(-c2cc3nc4c(c(N5CCC6(CC5)OCCO6)n3n2)CCCC4)c1 -6.69%
COc1cccc(-c2cc(C(F)(F)F)n3nc(N)nc3n2)c1 32.2%
COc1ccc(N2CCN(CCNC(=O)Nc3ccc(C)c(Cl)c3)CC2)cc1 0.91%
CCCN(CC(=O)Nc1cccc(S(N)(=O)=O)c1)CC(=O)Nc1ccc(F)c(F)c1F 9.36%
CN(Cc1cnc2nc(N)nc(N)c2n1)c1ccc(C(=O)NC(CCC(=O)O)C(=O)O)c2ccccc12 (stereo not given) 4.59%
CN(Cc1cnc2nc(N)nc(N)c2n1)c1ccc(C(=O)NC(CCC(=O)O)C(=O)O)cc1C(F)(F)F (stereo not given) 4.16%
